Source: PubChem BioAssay (NCI)
Several values for one entry are separate records, joined by “and”; a condition that tells them apart may be missing. Identical values can stand only once. The panel holds about 79,000 compounds, 15% with a hit somewhere; the sample as a whole holds those more often. Some structures have more than one record in an assay (separate samples or runs), and their calls can disagree. Activity calls are given as the source filed them. No stated cut-off is given here; in the data, active means growth inhibition above about 70%; inactive means the rest.

Tests used:
[1] = NCI Yeast Anticancer Drug Screen. Data for the rad50 strain (AID 155);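 further: 0% = growth of vehicle-only cultures of the same strain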; details: S. cerevisiae rad50 strain growth inhibition; at 50.0 µM; stronger effect = higher value
Procedure, shortened: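 Compounds were tested on a yeast strain with an engineered DNA damage repair alteration; the reported value is growth inhibition normalised to vehicle treatment.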

[2] = NCI Yeast Anticancer Drug Screen. Data for the mec2-1 strain (AID 157); details: S. cerevisiae mec2-1 strain, at 50.0 µM, stronger effect = higher value
Procedure, shortened: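 Yeast mec2-1 mutant treated with compound. Readout: growth inhibition vs vehicle controls.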

[3] = NCI Yeast Anticancer Drug Screen. Data for the sgs1 mgt1 strain (AID 161);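 further: 0% = growth of cultures given vehicle only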; details: S. cerevisiae sgs1 mgt1 strain, at 50.0 µM, stronger effect = higher value
Procedure, shortened: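 Genetically altered yeast, compound exposure, growth inhibition relative to vehicle.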

[4] = NCI Yeast Anticancer Drug Screen. Data for the cln2 rad14 strain (AID 165);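 further: 0% = growth equal to vehicle treated cultures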; details: S. cerevisiae cln2 rad14 strain, at 50.0 µM, stronger effect = higher value
Procedure, shortened: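 cln2 rad14 yeast strain; compound exposure; growth inhibition read vs vehicle controls.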

[5] = NCI Yeast Anticancer Drug Screen. Data for the bub3 strain (AID 167); details: S. cerevisiae bub3 mutant strain, at 50.0 µM, stronger effect = higher value
Procedure, shortened: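 Growth of a checkpoint-deficient yeast mutant is measured after compound exposure. Values represent inhibition relative to vehicle.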

[6] = NCI Yeast Anticancer Drug Screen. Data for the mlh1 rad18 strain (AID 175); details: S. cerevisiae mlh1 rad18 strain growth inhibition; at 50.0 µM; stronger effect = higher value
Procedure, shortened: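 Yeast w/ defined DNA-repair lesions; compound exposure; growth vs vehicle controls → % inhibition.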

Row | Structure (SMILES) | growth inhibition [1] | growth inhibition [2] | growth inhibition [3] | growth inhibition [4] | growth inhibition [5] | growth inhibition [6]
1 | NCCN.O=N[O-].O=N[O-].O=N[O-].O=N[O-].[Co+3].[K+] | -1.1% (inactive) | 4.05% (inactive) | 14.4% (inactive) | 12.3% (inactive) | 3.6% (inactive) | 2.1% (inactive)
2 | CN1CCN(C(=O)Cc2c[nH]c3ccccc23)CC1 | -1.25% (inactive) | 11.8% (inactive) | 2.9% (inactive) | -20.3% (inactive) | 9.35% (inactive) | 15.7% (inactive)
3 | CCOC(=O)C(=O)C1CCNC1=O (stereo unspecified) | 9.2% (inactive) | 3.35% (inactive) | -4.45% (inactive) | -0.25% (inactive) | -3.65% (inactive) | 24.5% (inactive)
4 | O=[N+]([O-])c1ccc(O)c(CBr)c1 | 35.5% (inactive) | -5.15% (inactive) | 7.55% (inactive) | 18.6% (inactive) | 13.9% (inactive) | 4.95% (inactive)
5 | O=C(CC(=O)C(F)(F)F)c1cccs1.[Fe] | 22.1% (inactive) and 27.1% (inactive) | 34.8% (inactive) and 30.1% (inactive) | 33.2% (inactive) and 28.4% (inactive) | 11.2% (inactive) and 10.8% (inactive) | 20.9% (inactive) and 21.2% (inactive) | 48.2% (inactive) and 42.5% (inactive)
6 | Cc1cc(C)cc(C(O)(C(=O)O)c2ccccc2)c1 (stereo unspecified) | -0.75% (inactive) | -5.35% (inactive) | -5.45% (inactive) | 5.55% (inactive) | -5.9% (inactive) | -4.9% (inactive)
7 | CCCCCCCC[As](=O)(O)CCCCCCCC | -2.95% (inactive) | -0.3% (inactive) | 20.9% (inactive) | -6.85% (inactive) | -0.7% (inactive) | -10.2% (inactive)
8 | N#C[S-].N#C[S-].[Au+3].[Au+3].[CH3-].[CH3-].[CH3-].[CH3-] | 51.4% (inactive) | 11% (inactive) | 61.5% (inactive) | 33.4% (inactive) | 12.5% (inactive) | 53.5% (inactive)
9 | [N-]=[N+]=Nc1nc2ccccc2c(N=[N+]=[N-])c1Cl | 6.85% (inactive) | -6.7% (inactive) | 5.6% (inactive) | 31.9% (inactive) | 5.45% (inactive) | 9.45% (inactive)
10 | CCCOCC(O)C[As](=O)(O)c1cccc(Cl)c1 (stereo unspecified) | 2.35% (inactive) | 3.55% (inactive) | 0.3% (inactive) | -4.4% (inactive) | 10.2% (inactive) | -5.55% (inactive)
11 | Cc1nnnn1C | -13.2% (inactive) | -11.6% (inactive) | -18.9% (inactive) | -10.9% (inactive) | -19.1% (inactive) | -13.9% (inactive)
12 | COc1ccc(/C=C/C(=O)c2c(-c3ccccc3)nn(C)c(=O)c2N2CC2C)cc1 (stereo unspecified) | -11.6% (inactive) | 19.9% (inactive) | -10.4% (inactive) | -7.2% (inactive) | -4.8% (inactive) | -13.4% (inactive)
13 | CCC[CH2][Sn]([I])([CH2]I)[CH2]CCC | 98.5% (active) | 99.1% (active) | 99% (active) | 98.6% (active) | 98.8% (active) | 98.5% (active)
14 | CCCCC(CC)C(=O)O.[Sn] (stereo unspecified) | -20.5% (inactive) | -9.1% (inactive) | -10.3% (inactive) | -10.4% (inactive) | -20.9% (inactive) | -15.8% (inactive)
15 | Cc1ccc([As]=[As]c2ccc(C)cc2N)c(N)c1 (stereo unspecified) | -12.3% (inactive) | -2.8% (inactive) | -3.95% (inactive) | -9.95% (inactive) | 9.05% (inactive) | -9.6% (inactive)
16 | CC1=CC=NC(Cl)(Cl)N1 | 19.4% (inactive) | -9.6% (inactive) | -15.7% (inactive) | 13.6% (inactive) | -1.35% (inactive) | 20.4% (inactive)
17 | CN1CCC2CCCCN2CC1=O (stereo unspecified) | -4.15% (inactive) | 0.45% (inactive) | -1% (inactive) | -4.35% (inactive) | -12% (inactive) | -4% (inactive)
18 | COc1cccc(NC2=NCCO2)c1 | -17.1% (inactive) | -1.2% (inactive) | -5.95% (inactive) | 3.8% (inactive) | -2.2% (inactive) | -12.2% (inactive)
19 | CC(=O)CC(C)=O.CC(=O)CC(C)=O.[Mn] | 17.1% (inactive) | 1.05% (inactive) | 1.75% (inactive) | -42.2% (inactive) | -3.3% (inactive) | -2.5% (inactive)
20 | CCOC(OCC)c1ccccc1 | 7.95% (inactive) | -5% (inactive) | -4.95% (inactive) | -11.9% (inactive) | 6.6% (inactive) | 14.2% (inactive)
21 | CCNP(=S)(OCC)OCC | -9.2% (inactive) | 3.15% (inactive) | 5.05% (inactive) | -3.9% (inactive) | -2.7% (inactive) | -4% (inactive)
22 | CCOP(=O)(OCC)/C(C#N)=C(\C)c1ccco1 | -26.4% (inactive) | -28.9% (inactive) | -15.3% (inactive) | -18.4% (inactive) | -11.6% (inactive) | -1.2% (inactive)
23 | CCOP(=O)(OCC)C(N)Cc1ccc(OC)c(OC)c1 (stereo unspecified) | -3.85% (inactive) | -4% (inactive) | 2.35% (inactive) | 19.9% (inactive) | 13% (inactive) | -16.6% (inactive)

Row | Structure (SMILES) | growth inhibition [1] | growth inhibition [2] | growth inhibition [3] | growth inhibition [4] | growth inhibition [5] | growth inhibition [6]
24 | CCCCOC1OCN(C2CCCCC2)CC1(C)C (stereo unspecified) | 13.5% (inactive) | 28.1% (inactive) | 27.5% (inactive) | 13.7% (inactive) | 36.8% (inactive) | 41.8% (inactive)
25 | CC(Cc1ccc(O)cc1)NCC(O)c1ccc(O)c(O)c1 (stereo unspecified) | 10.6% (inactive) | 15.3% (inactive) | 3.4% (inactive) | 0.55% (inactive) | -7.45% (inactive) | 22.9% (inactive)
26 | COc1ccc(C(N)Cc2ccccc2)cc1 (stereo unspecified) | 10.8% (inactive) | 3.15% (inactive) | 10.8% (inactive) | 9.85% (inactive) | 3.5% (inactive) | -2.35% (inactive)
27 | CSCCC(N)C(=O)O (stereo unspecified) | -50.4% (inactive) and -3.35% (inactive) | 9.55% (inactive) and -25.1% (inactive) | -6% (inactive) and -7.65% (inactive) | -27.8% (inactive) and -1% (inactive) | 32.4% (inactive) and -11.6% (inactive) | -103% (inactive) and -2.65% (inactive)
28 | O=[N+]([O-])c1cc(C2CCCCC2)c(O)c([N+](=O)[O-])c1 | 47.3% (inactive) and 47.2% (inactive) | 26% (inactive) and 79.5% (active) | 18% (inactive) and 80.8% (active) | -8.75% (inactive) and 59.2% (inactive) | 21.2% (inactive) and 81.8% (active) | 26.4% (inactive) and 86.3% (active)
29 | CCCCCCCCCC[As](=O)(O)O | 41.8% (inactive) | 22.2% (inactive) | 8.6% (inactive) | 21.9% (inactive) | 18.9% (inactive) | 16.9% (inactive)
30 | [Mg]=[Se] | 16.6% (inactive) | 3.15% (inactive) | 14.4% (inactive) | -6.5% (inactive) | 6% (inactive) | 38.8% (inactive)
31 | CCCCOP(=S)(Nc1ccccc1)OCCCC | 91% (active) | 40.7% (inactive) | 81.8% (active) | 42% (inactive) | 73.5% (active) | 82.2% (active)
32 | CNC(C)(C)Cc1ccc(Cl)cc1 | 33.5% (inactive) | 10.8% (inactive) | 27.9% (inactive) | 24.9% (inactive) | 4.6% (inactive) | -0.45% (inactive)
33 | CCN(CC)c1cc[c]([Hg][O]C(C)=O)cc1 | 99.2% (active) | 99% (active) | 99.5% (active) | 99.2% (active) | 99% (active) | 99.2% (active)
34 | CCOP(=S)(OCC)Oc1ccccc1 | -3.8% (inactive) | -14.5% (inactive) | -15.2% (inactive) | -7.6% (inactive) | -20.9% (inactive) | 3.5% (inactive)
35 | CC(=O)OC1CCC2(C)C(=CC=C3C4CCC(=O)C4(C)CCC32)C1 (stereo unspecified) | 5.85% (inactive) and 8.55% (inactive) | 44.6% (inactive) and 36.8% (inactive) | -5.15% (inactive) and 3.5% (inactive) | 3% (inactive) and 2.9% (inactive) | 35.1% (inactive) and 34.3% (inactive) | 22.5% (inactive) and 10.2% (inactive)
36 | CC(C)CC(=O)[O-].N.N.N.N.N.[Co+3].[O-][Cl+3]([O-])([O-])[O-] | -4.85% (inactive) | 23.4% (inactive) | -19.6% (inactive) | 21.8% (inactive) | -10.1% (inactive) | -19.1% (inactive)
37 | CCC[CH2][Pb]([CH2]CCC)([CH2]CCC)[O]C(C)=O | 9.6% (inactive) | -7.95% (inactive) | 16.1% (inactive) | 25.1% (inactive) | 25% (inactive) | 13.3% (inactive)
38 | Nc1cc(S(=O)(=O)F)ccc1Cl | 26.3% (inactive) | 6.1% (inactive) | 20.1% (inactive) | 35.5% (inactive) | 22.9% (inactive) | 23.6% (inactive)
39 | CC1(Cl)CC2C(CC1Sc1nnnn1-c1ccccc1)C2(C)C (stereo unspecified) | -7.45% (inactive) | -35.2% (inactive) | -7.2% (inactive) | -20.6% (inactive) | -18.4% (inactive) | -7.2% (inactive)
40 | ICCCI | 0.6% (inactive) | -29.8% (inactive) | 16.1% (inactive) | 3.8% (inactive) | 19% (inactive) | 3.2% (inactive)
41 | O=[N+]([O-])c1ccc([Se]c2ncccn2)c([N+](=O)[O-])c1 | -14.8% (inactive) | 1.95% (inactive) | -19.4% (inactive) | -8.75% (inactive) | -3.15% (inactive) | 0.5% (inactive)
42 | O=P(OCCCCl)(OCCCCl)C(Cl)(Cl)Cl | -0.45% (inactive) | -5.65% (inactive) | -5.2% (inactive) | 6.85% (inactive) | 13.7% (inactive) | 2.15% (inactive)
43 | [F][Sn]([c]1ccc(Cl)cc1)([c]1ccc(Cl)cc1)[c]1ccc(Cl)cc1 | 98.2% (active) | 95.2% (active) | 98.5% (active) | 95.9% (active) | 96.2% (active) | 98.2% (active)
44 | O=C1NC(=O)C(C(=O)C(=O)Nc2cc(Cl)ccc2Cl)C(=O)N1 | -7.45% (inactive) | -25.3% (inactive) | -20.6% (inactive) | 4.7% (inactive) | -22.4% (inactive) | -12.3% (inactive)
45 | COc1ccc2nc3ccccc3c(NCCCCCCN(CCCl)CCCl)c2c1 | 88.2% (active) | 79.1% (active) | 80.8% (active) | 86.3% (active) | 48.4% (inactive) | 82.9% (active)
46 | CC(Cl)CC(=O)OCC1CCCN2CCCCC12 (stereo unspecified) | 55.1% (inactive) | 33.3% (inactive) | 23.6% (inactive) | 41.8% (inactive) | 45.4% (inactive) | 39.5% (inactive)
